The whole screen tested about 4,400 compounds, of which about 390 (8.9%) showed an effect of 50% or more. What follows is part of a selection rich in strong results, with near analogues and random picks from the rest.
What follows are compounds tested on Trypanosoma brucei (assay: DNDI: Inhibition of Human African Trypanosomiasis, SBRI 427, in vitro at 2 ug.mL-1).
Type: functional

Row | Structure (SMILES) | % inhibition [%]
1 | Cc1cccc(N2CCN(Cc3coc(-c4ccc(O)cc4)n3)CC2)c1C | 3
2 | CC1CCCCN1Cc1coc(-c2ccco2)n1 (stereo not drawn) | 1
3 | CCOc1ccccc1CN/C(=N\O)c1cccnc1Oc1cc(Cl)ccc1Cl | 100
4 | COc1ccc(Oc2ncccc2/C(=N/O)N(C)C2CCCCC2)cc1 | -15
5 | CC1CCCN1Cc1coc(-c2cccc3ccccc23)n1 (stereo not drawn) | 39
6 | CCCCCCC(C)NCc1coc(-c2ccc(OC)cc2)n1 (stereo not drawn) | 65
7 | Cc1ccc(/C(=N/O)NCC2CCCO2)c(Oc2cc(Cl)ccc2Cl)n1 (stereo not drawn) | 85
8 | O/N=C(\NC1CCCCC1)c1cccnc1Oc1c(F)cccc1F | 99
9 | CCc1ccc(Oc2ccc(/C(=N/O)NCc3ccc(OC)cc3)cn2)cc1 | 22
10 | Cc1ccc(/C(=N/O)NCC2CCCCC2)c(Oc2ccc3ccccc3c2)n1 | 18
11 | CCCCN(C)Cc1coc(-c2ccccc2)n1 | 6
12 | CCOc1cccc(-c2nc(CN(C)Cc3cc(OC)c(OC)c(OC)c3)co2)c1 | 18
13 | COCCN/C(=N\O)c1ccnc(Oc2cc(Cl)ccc2Cl)c1 | 27
14 | CN(C)CCN(Cc1ccccc1)Cc1coc(-c2ccc(Br)cc2)n1 | 23
15 | COc1ccc(Oc2nc(C)ccc2/C(=N/O)N2CCSC2)cc1 | 27
16 | Cc1ccc(Oc2ncccc2/C(=N/O)NCc2cccnc2)c2c1CCC2 | 6
17 | CC1CC(C)CN(/C(=N\O)c2ccc(Oc3cc(Cl)ccc3Cl)nc2)C1 (stereo not drawn) | 10
18 | Cc1ccc(/C(=N/O)N(C)c2ccccc2)c(Oc2cccc(F)c2)n1 | 86
19 | CCOc1ccccc1CNCc1coc(-c2ccc(OC)cc2)n1 | -13
20 | O/N=C(\NCc1cccnc1)c1cccnc1Oc1ccc(Cl)cc1 | 4
21 | O/N=C(/c1ccc(Oc2cccc3c2CCCC3)nc1)N1CCCCC1 | 31
22 | CC(C)N(C)Cc1coc(-c2ccccc2Cl)n1 | 4
23 | Cc1ccc(/C(=N/O)N2CCSCC2)c(Oc2ccc3ccccc3c2)n1 | 12

Row | Structure (SMILES) | % inhibition [%]
24 | COCC(C)N/C(=N\O)c1ccc(C)nc1OCc1ccccc1C (stereo not drawn) | 8
25 | Cc1cc(C)cc(CN/C(=N\O)c2ccnc(Oc3cccc4ccc(C)nc34)c2)c1 | 18
26 | Cc1ccccc1-c1nc(CN2CCC(N3CCCCC3)CC2)co1 | 14
27 | CCOc1ccccc1CN/C(=N\O)c1cccnc1OCC(C)C | 3
28 | CCOc1ccccc1CN/C(=N\O)c1cccnc1OCc1ccccc1F | 55
29 | CN(/C(=N\O)c1ccnc(Oc2cc(Cl)ccc2Cl)c1)C1CCCCC1 | 16
30 | NCCc1cn(Cc2coc(-c3ccc(Cl)cc3Cl)n2)cn1 | 75
31 | CC(C)c1cccc(Oc2cc(/C(=N/O)N3CCN(C)CC3)ccn2)c1 | 4
32 | Cc1ccc(/C(=N/O)NCc2ccccc2)c(OCc2ccccn2)n1 | 13
33 | C=CCN1CCN(/C(=N\O)c2cccnc2OCC(F)(F)F)CC1 | 7
34 | CC(C)c1nccn1Cc1coc(-c2ccc(C(F)(F)F)cc2)n1 | -2
35 | CCC(CC)N/C(=N\O)c1ccc(Oc2cc(C)cc(C(C)C)c2)nc1 | -7
36 | Cc1cccc(Oc2nc(C)ccc2/C(=N/O)NCC(C)(C)C)c1 | 100
37 | O/N=C(\NCc1cccs1)c1cccnc1Oc1cccc(C(F)(F)F)c1 | -12
38 | O/N=C(/c1ccc(Oc2cccc3ccccc23)nc1)N1CCCCCC1 | 25
39 | CCOc1ccc(-c2nc(CNC3C[C@@H]4C[C@H]([C@H]3C)C4(C)C)co2)cc1 (stereo partly drawn) | 78
40 | COCCN/C(=N\O)c1cccnc1Oc1c(F)cccc1F | 65
41 | CCc1nccn1Cc1coc(-c2ccc(Cl)cc2Cl)n1 | 22
42 | Cc1cccc(-c2nc(CNCC(F)(F)F)co2)c1 | -2
43 | CCOc1cccc(-c2nc(CNCc3cccc(OC)c3)co2)c1 | -5
44 | O/N=C(\NCc1ccccc1)c1cccnc1Oc1ccc2c(c1)CCCC2 | -4
45 | COc1ccc(Oc2cc(/C(=N/O)NC3CC(C)CC(C)(C)C3)ccn2)cc1 (stereo not drawn) | 14
46 | CC(C)CN/C(=N\O)c1ccc(Oc2ccc3ccccc3c2)nc1 | 2

Row | Structure (SMILES) | % inhibition [%]
47 | COCCN(Cc1coc(-c2ccccc2Cl)n1)C(C)C | -24
48 | COc1ccc(Oc2cc(/C(=N/O)N3CCC=N3)ccn2)cc1 | 39
49 | COCCN/C(=N\O)c1cccnc1Oc1cccc(C)c1C | 0
50 | O/N=C(\NCCN1CCOCC1)c1ccc(Oc2ccc(Cl)cc2)nc1 | -2
51 | CC1C=CC(C)N1/C(=N\O)c1cccnc1Oc1ccc(Cl)cc1 (stereo not drawn) | -7
52 | CCOc1ccc(-c2nc(CNC3C[C@H]4CC[C@@H]3C4)co2)cc1 (stereo partly drawn) | 11
53 | Oc1ccc(-c2nc(CN3CCc4ccccc4C3)co2)cc1 | 8
54 | Brc1ccccc1-c1nc(CN(Cc2ccccn2)Cc2ccccn2)co1 | 9
55 | CCOc1ccccc1-c1nc(CNC(C)C2CCCCC2)co1 (stereo not drawn) | 98
56 | Cc1cc(C)cc(Oc2ccc(/C(=N/O)NCC3CCCO3)cn2)c1 (stereo not drawn) | -3
57 | CC(C)C(C)NCc1coc(-c2ccc(C(C)(C)C)cc2)n1 (stereo not drawn) | 72
58 | CCC(CC)N/C(=N\O)c1ccc(Oc2ccc3ccccc3c2)nc1 | 32
59 | Cc1ccc(-c2nc(CNCc3ccccc3)co2)cc1 | -10
60 | COc1ccc(CN/C(=N\O)c2ccc(Oc3cc(C)cc(C(C)C)c3)nc2)cc1 | 28
61 | Cc1cn(Cc2coc(-c3ccc(Cl)cc3Cl)n2)cn1 | 2
62 | CCOc1ccccc1-c1nc(CN(CCC#N)C2CCCCC2)co1 | -4
63 | O/N=C(\NCc1ccccn1)c1cccnc1Oc1ccc2oc3ccccc3c2c1 | 7
64 | Cc1ccc(/C(=N/O)N(C)Cc2ccco2)c(Oc2cccnc2)n1 | 13
65 | N/C(=N\O)c1cccnc1Oc1cccc(C(F)(F)F)c1 | 46
66 | CCOc1ccccc1CN/C(=N\O)c1cccnc1Oc1ccc(C)c2c1CCC2 | 100
67 | CC(C)N/C(=N\O)c1cccnc1Oc1ccccc1OCc1ccccc1 | -14
68 | COc1cccc(Oc2ccc(/C(=N/O)NC3CC(C)CC(C)(C)C3)cn2)c1 (stereo not drawn) | 7

— ChEMBL document CHEMBL1857833, “Screening and optimization of specific chemical series against human African Trypanosomiasis (HAT)”
